PubChem BioAssay AID1259318 (Sanford-Burnham Center for Chemical Genomics, 2017)
In all, about 370,000 compounds went through this assay and about 3,000 (0.81%) were called active.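 How the source made its calls: active means activity above about 14% (limit read from the data; passing the limit was not always enough); inactive means the rest.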 This excerpt belongs to a sample that is enriched for actives.

What follows are molecules tested against Nuclear receptor subfamily 1 group D member 1 (Homo sapiens) (UniProt P20393) (assay: Rev-erbα–DNA interaction modulation – biochemical, FITC-DNA, fluorescence polarization, uHTS, primary screen (AID 1259318;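 further: 0% = DMSO wells with 35 nM protein and 100% = DMSO wells with 750 nM protein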)). Details: Rev-erbα–FITC-DNA binding, 90 min, at 10 µM, hits give high values.
Nuclear receptor subfamily 1 group D member 1 (Homo sapiens), sequence (P20393 whole entry, looked up): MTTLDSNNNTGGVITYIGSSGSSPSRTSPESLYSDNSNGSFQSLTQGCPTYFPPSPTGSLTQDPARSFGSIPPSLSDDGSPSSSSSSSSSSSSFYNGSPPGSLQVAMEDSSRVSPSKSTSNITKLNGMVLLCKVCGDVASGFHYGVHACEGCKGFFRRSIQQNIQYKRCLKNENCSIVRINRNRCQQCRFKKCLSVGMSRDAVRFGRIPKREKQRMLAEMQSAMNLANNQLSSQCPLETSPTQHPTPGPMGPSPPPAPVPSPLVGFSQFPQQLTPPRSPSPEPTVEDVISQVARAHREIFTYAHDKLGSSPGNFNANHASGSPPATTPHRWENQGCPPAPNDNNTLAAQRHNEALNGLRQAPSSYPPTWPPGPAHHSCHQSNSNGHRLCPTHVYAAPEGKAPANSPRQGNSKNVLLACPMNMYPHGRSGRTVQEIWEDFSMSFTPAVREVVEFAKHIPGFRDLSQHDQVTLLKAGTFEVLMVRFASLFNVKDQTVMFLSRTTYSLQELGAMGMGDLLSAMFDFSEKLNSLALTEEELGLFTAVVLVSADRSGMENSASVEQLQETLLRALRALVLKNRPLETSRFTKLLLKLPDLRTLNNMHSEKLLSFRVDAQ

SMILES | activity
CCCNC(=S)NC1CC2CCCC(C1)N2CC(C)C (centres undefined) | 1.93% (inactive)
O=C(CNC(=O)C12CC3CC(CC(C3)C1)C2)OCC(=O)N1CCCCC1 | -3.15% (inactive)
Cc1sc2ncn(CC(=O)NCCCC(=O)N3CCN(c4ccccc4F)CC3)c(=O)c2c1C | -0.15% (inactive)
O=C(COC(=O)c1cccc(Cl)c1Cl)NC1CCCCCC1 | -4.74% (inactive)
COc1ccc(Cn2ccc3ccc(-c4ccc5ccn(Cc6ccccc6C)c5c4)cc32)cc1 | 0.1% (inactive)
O=S(=O)(c1ccc(Br)cc1)c1nc(-c2ccccc2)oc1NCc1cccnc1 | 27.6% (active)
C=C(C)C(=O)O[C@H]1C/C(C)=C\C(=O)/C=C(\C)[C@H](O)[C@@H]2OC(=O)C(=C)[C@@H]21 | -13.3% (inactive)
COc1ccccc1NC(=O)COc1ccc(C(=O)OCC(=O)N(C(C)C)C(C)C)cc1OC | 0.89% (inactive)
CC(C)CN(C(=O)c1cccc(S(=O)(=O)N2CCCCC2)c1)C1CCS(=O)(=O)C1 (centres undefined) | 5.44% (inactive)
COCCCNC(=O)CNC(=O)c1nn(-c2ccc(OC)cc2)c(=O)c2ccccc12 | -5.1% (inactive)
Cn1c(=O)[nH]c(=O)c2c1nc(CN(Cc1ccccc1)Cc1ccccc1)n2CCN1CCOCC1 | -1.09% (inactive)
Cc1ccc(C2=Nc3c(ccc4ccccc34)C(c3ccncc3)=NN2)cc1 | 3.5% (inactive)
CCn1c(=O)c2ccccc2n(CC(=O)N2CCCc3ccccc32)c1=O | -3.6% (inactive)
Cc1nc(N2CCC(C)CC2)c2c(C)c(C(=O)Nc3cc(F)ccc3C)sc2n1 | 15.7% (inactive)
COc1ccccc1C(=O)Oc1ccc(N2C(=O)CCC2=O)cc1 | -3.5% (inactive)
O=C(COC(=O)c1cccc(Br)c1)Nc1cccc2c1C(=O)c1ccccc1C2=O | 114% (active)
CC(=O)C1=C(C)N(Cc2ccc(Cl)cc2)C(=S)NC1c1ccc(F)cc1 (centres undefined) | 0.1% (inactive)
C=CCn1c(=NC(=O)c2ccc(S(=O)(=O)N3CCCC3)cc2)sc2cc(NC(C)=O)ccc21 | 51.5% (active)
COC(=O)CN1C(=O)C(C)(C)Oc2ccc(C(=O)Nc3cccc(OC)c3)cc21 | 6.32% (inactive)
CCOc1nc(-c2ccc(OC)cc2)ccc1-c1noc(-c2cc(OC)c(OC)c(OC)c2)n1 | 26.3% (active)
CN(C(=O)CSc1nnc(-c2n[nH]c3ccccc23)o1)c1ccccc1 | -0.39% (inactive)
COc1ccc(-n2c(SCC(=O)Nc3ccccc3-c3ccccc3)nnc2-c2cccnc2)cc1 | -5.08% (inactive)
CCOC(=O)c1c(NC(C)=O)sc2c(O)c(Br)ccc12 | -1.09% (inactive)

SMILES | activity
NC(N)=Nc1nc2ccc(Br)cc2c(=O)[nH]1 | 20.6% (active)
Cc1ccn2c(=O)nc(SCC(=O)NCc3ccc4c(c3)OCO4)nc2c1 | -6.16% (inactive)
C=C1C(C(C)C)N(C)C2=NC(c3ccccc3)CC(=O)N12 (centres undefined) | 0.81% (inactive)
COC(=O)c1cnc(Nc2cc(C)ccc2OC)c2ccccc12 | -1.59% (inactive)
O=C(CN1CCN(S(=O)(=O)c2ccc(F)cc2)CC1)NC1CC1 | 6.03% (inactive)
COc1ccc2sc(-c3ccc(S(C)(=O)=O)cc3)c(-c3ccc(C(N)=O)cc3)c2c1 | 29.1% (active)
O=C(Nc1cccnc1)c1noc2c1CCCCC2 | 0.99% (inactive)
COCCCNc1nc2c(-c3cccc(C)c3)nnn2c2ccc(Cl)cc12 | 52.9% (active)
O=[N+]([O-])c1ccc(NCCCO)c(C(F)(F)F)c1 | -1.69% (inactive)
COc1cccc(-c2cc(CNC(=O)[C@@H](Cc3ccccc3)NC(=O)[C@H]3O[C@@H](n4cnc(C(N)=O)n4)[C@H](O)[C@@H]3O)no2)c1 | 3.31% (inactive)
C/C(=N\NC(N)=S)c1ccncc1 | 0.98% (inactive)
Cc1nc2c(c(C)nn2-c2ccccc2)c(C)c1C | 9.78% (inactive)
COc1ccc(-n2c(SCC(=O)Nc3ccc(C)c(Cl)c3)nc3ccccc3c2=O)cc1 | -4.51% (inactive)
CCCCCC(=O)Nc1ccc(-c2cn3cccnc3n2)cc1 | -0.67% (inactive)
O=C(O)CSCNC(=O)CC12CC3CC(CC(C3)C1)C2 | 5.91% (inactive)
COc1ccc(CNC(=O)c2cc(=O)c3c(C)cc(C)cc3o2)cc1 | -1.71% (inactive)
CN(C(=O)CSc1nnc(-c2ccc(C(C)(C)C)cc2)n1C)C1CCS(=O)(=O)C1 (centres undefined) | -0.03% (inactive)
COC(=O)CSc1nc2c(c(C3CC=CCC3)c1C#N)CCC2 (centres undefined) | 0.02% (inactive)
CN(CC(=O)NCCc1ccc(F)cc1)CC(=O)Nc1ccc(F)c(F)c1F | -0.12% (inactive)
COc1cccc(CN(C)CC(=O)NCc2ccccc2Cl)c1OC | -3.26% (inactive)
CCOc1ccc(-n2c(SCC(=O)Nc3cc(C)c(NC(=O)c4ccccc4)cc3OC)nnc2-c2cccc(Cl)c2)cc1 | -3.54% (inactive)
O=c1cc(N2CCCCC2)c(-c2ccccc2)nn1Cc1cccc(F)c1 | 30.7% (active)
Cc1csc(SCC(=O)Nc2sccc2C#N)n1 | -1.85% (inactive)

SMILES | activity
CCc1cc(=O)oc2c(C)c(OCC(=O)N3CC[C@@]4(O)CCCC[C@H]4C3)ccc12 | 2.4% (inactive)
CCOC(=O)c1cc(-c2ccc(Cl)s2)nc2c1c(C)nn2C | 11.4% (inactive)
Cc1cccc(C)c1NC(=O)CSc1nc2c([nH]1)c(=O)n(C)c(=O)n2C | 3.98% (inactive)
CCSc1nnc(SCC(=O)NNC(=O)c2ccccc2F)s1 | -6.25% (inactive)
Fc1c(F)c(C(F)(F)F)c(F)c(F)c1N1CCN(c2ccc3nnc(C(F)(F)F)n3n2)CC1 | 28.7% (active)
COc1cc(OC)cc(C(=O)NCCSCc2ccc(Cl)cc2)c1 | -1.8% (inactive)
O=C(Nc1nnc(-c2ccccc2F)s1)c1ccccc1F | 23.9% (active)
Cc1ccc(CC(=O)Nc2cccc(C#N)c2)cc1 | 0.97% (inactive)
COCCN1CCn2c(nc3cc(NS(C)(=O)=O)ccc32)C1 | -3.86% (inactive)
Cc1c[nH]c2cccc(-c3ccc(Cl)cc3)c12 | 4.69% (inactive)
CC(O)COc1ccccc1 (centres undefined) | -2.15% (inactive)
COCCCNc1nc2ccccc2nc1NS(=O)(=O)c1ccc(F)cc1 | -2.18% (inactive)
O=C1Nc2ccccc2C1=NN=Cc1ccco1 | -0.74% (inactive)
CCN(CC)C(=O)CC[C@@H]1CC[C@]2(CCCN(S(=O)(=O)C3CCCCC3)C2)O1 | -2.68% (inactive)
CCOC(=O)CNc1nc2ccccc2n2c(C)nnc12 | 2.94% (inactive)
O=C(Nc1ccccc1F)c1ccccc1-c1ccccc1 | 8.73% (inactive)
CCc1c(C)nc2c(-c3ccccc3)c(C)nn2c1Nc1ccc(NC(C)=O)cc1 | -3.83% (inactive)
COc1ccc(CSc2nnc(-c3cccc(C)c3)n2C)cc1 | 9.69% (inactive)
CCOc1ccc(-c2nnc3ccc(SC)nn23)cc1 | 48.8% (active)
CCOC(=O)c1cc(S(=O)(=O)NCCc2ccc(OC)c(OC)c2)cn1C | 1.86% (inactive)
Cc1cc(NC(=O)Cn2nc(C(F)(F)F)c3c2CCCC3)no1 | -1.28% (inactive)
CCOC(=O)NC(=O)CSc1nnc(SCCC(=O)O)s1 | 0.79% (inactive)
Cc1ccc2nc(-c3ccc(NC(=O)CN(C)S(=O)(=O)c4ccccc4)cc3)sc2c1 | 8.26% (inactive)

SMILES | activity
CCN(CC)C(=O)CSc1nnc(-c2cnccn2)n1-c1ccc(C)cc1 | 5.46% (inactive)
CCn1c(=O)n2n(c1=O)[C@@]1(C=C3CCCC[C@H]32)N=C(NC(=O)c2ccccc2)N(Cc2ccccc2)[C@H]1Cc1ccccc1 | -9.89% (inactive)
COc1ccc(OC)c(C2C3=C(N=c4s/c(=C\c5cccc(O)c5)c(=O)n42)c2ccccc2CC3)c1 (centres undefined) | -1.04% (inactive)
CC1(Oc2ccccc2-c2ccno2)CCN(Cc2ccc(-c3ccccc3)o2)C1 (centres undefined) | -3.17% (inactive)
Cc1ccc(N(C(=O)Cc2cccs2)C2C=CS(=O)(=O)C2)cc1Cl (centres undefined) | 8.02% (inactive)
CCC(=O)Nc1ccc2c(c1)C(=O)N(C)[C@@H]1CC[C@@H](CC(=O)NCCc3ccccc3)O[C@H]1CO2 | 15.2% (inactive)
N#Cc1c(N)nc2c3c(sc(=N)c2c1N)NC(=O)CC3c1ccccc1Cl (centres undefined) | 31.7% (active)
Cc1ccc(-n2c(SCC(=O)NCCC3=CCCCC3)nc3n[nH]c(C)c3c2=N)cc1Cl | 34.3% (active)
Cc1ccc(NS(=O)(=O)c2cc3c(cc2Br)NC(=O)CO3)cc1C | 23.4% (active)
CCc1ccc2c(c1)cc(CN(C(=S)Nc1ccccc1Cl)C1CC1)c1nnnn12 | 18.7% (active)
C=CCn1c(CCNC(=O)c2cccs2)n[nH]c1=S | -1.01% (inactive)
Clc1ccc2nc(CSc3ccccc3)cn2c1 | 6.58% (inactive)
COc1cccc(-n2c(SCC(=O)c3c[nH]c4ccccc34)nc3ccccc3c2=O)c1 | 69.3% (active)
CCCCN(CCCC)CCNC(=O)CN1C(=O)COc2ccc(S(=O)(=O)N3CCOCC3)cc21 | 2.87% (inactive)
COc1ccc(CNC(=O)COC(=O)/C=C/c2ccc(S(=O)(=O)N3CCOCC3)cc2)cc1 | -0.37% (inactive)
CCC(C(=O)NC1CCCCC1)N(C(=O)c1snc(C(N)=O)c1N)c1ccc(OC)cc1OC (centres undefined) | 2.92% (inactive)
COc1ccc(-c2nn(C)c(=O)c3ccccc23)cc1CNC(=O)C1CCCCC1 | -3.48% (inactive)
COc1ccc(C(=O)OCc2cc(=O)n3ccsc3n2)cc1F | 3.21% (inactive)
Cn1c(N)cc(-c2ccc(F)cc2)c(C#N)c1=O | -1.46% (inactive)
COC(=O)c1ccc(N2CCOCC2)c(NC(=O)c2ccc(Br)o2)c1 | -3.88% (inactive)
